Assay [1] in a line: qHTS assay for measurement of the activity of small molecule inhibitors on Zika virus induced Caspase-3 activity in human astrocytoma cells (AID 1224859).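 Note: plate controls were ZIKV-infected untreated cells for no effect and uninfected cells for full effect.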 As to conditions: SNB-19 ZIKV-induced caspase-3/7, luminescence, 6 h; series mostly up to 45.7 µM. The gist of the method:
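Readout is luminescence from Caspase-Glo 3/7 added after a 6 h ZIKV infection (2 FFU/cell) of compound-pretreated (1 h) SNB-19 cells; data expressed as % inhibition versus uninfected and infected wells.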
(In general: qHTS replaces the single test concentration by a dilution series.)

Assay [2] in a line: qHTS assay to identify small molecule inhibitors of chordoma cells - UCH-1 (AID 1259355). Note: % is set by controls: 0 for no effect and ±100 for the full control effect; nearly all actives have a fitted effect of over 55% in size. As to conditions: UCH-1 chordoma viability, CellTiter-Glo, 48 h, combination, with auranofin plus four topoisomerase inhibitors; series mostly up to 46.1 µM. The gist of the method: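 Screening used approved and investigational drugs in 15-point titration against 800 seeded cells per well. A fixed combination of auranofin with camptothecin, doxorubicin, rubitecan and topotecan followed compound addition, and growth was scored by CellTiter-Glo after 48hr.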

Assay [3] in a line: qHTS assay to identify small molecule inhibitors of chordoma cells - UCH-2 (AID 1259356). Note: % is set by controls: 0 for no effect and ±100 for the full control effect. The note with it: UCH-2 chordoma viability, CellTiter-Glo ATP luminescence, 48 h; series mostly up to 46.1 µM.
Assay [4] can be described thus: P-glycoprotein substrates identified in KB-8-5-11 adenocarcinoma cell line, qHTS therapeutic library screen (AID 1346987). Note: % is set by controls: 0 for no effect and ±100 for the full control effect; nearly all actives have a fitted effect of over 65% in size. As to conditions: KB-8-5-11 (P-gp overexpressing) viability, CellTiter-Glo, 72 h; series mostly up to 44.5 µM. The gist of the method: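 Compounds are pinned in dose-response onto KB-8-5-11 cells (500 cells/well, colchicine-free medium) and left 72 h at 37 degree C. CellTiter-Glo luminescence then yields AC50 values.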

Assay [5] in a line: qHTS assay for cell viability of the p53RE-bla HCT-116 cell line (AID 743292). Note: % is set by controls: 0 for no effect and ±100 for the full control effect; nearly all actives have a fitted effect of over 55% in size. The note with it: p53RE-bla HCT-116 viability, ATP luminescence, 16 h; series mostly up to 95 µM. The method in brief:
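In this qHTS counter-screen, metabolically competent p53RE-bla HCT-116 cells were counted via their ATP content. Compounds were applied for 16 h at 37 C and luciferase-coupled luminescence was measured.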

Assay [6] in a line: Natriuretic polypeptide receptor (hNpr1) antagonism - Pilot counterscreen GloSensor control cell line (AID 1347045; calls by dose curve; note: % is set by controls: 0 for no effect and ±100 for the full control effect). The note with it: HEK293 cGMP GloSensor cells, SNP-stimulated luminescence, 20 min; series mostly up to 38.3 µM. The gist of the method:
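Control counterscreen: luciferase cGMP-biosensor HEK293 cells (no Npr1) received compound for 30 min at room temperature after GloSensor substrate loading. Luminescence was measured before and 20 min after soluble guanylyl cyclase activation by 50 uM nitroprusside.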

Assay [7] is described as follows: qHTS profiling for inhibitors of Plasmodium falciparum (3D7) proliferation (AID 743322).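 Note: infected erythrocytes exposed to compound for 72 h before lysis; 100% = DMSO vehicle wells and 0% = 0.29 µM artemisinin.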 As to conditions: P. falciparum 3D7 proliferation; at 28.7 µM (top of the series) unless noted. The gist of the method: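 Parasite DNA was quantified by SYBR Green I fluorescence (ex 485, em 535 nm) after overnight lysis in saponin/Triton buffer at room temperature. Cultures at 0.3% parasitemia and 2.5% hematocrit were first exposed to compound for 72 h at 37 C; signals were normalised to artemisinin (0.29 uM) and vehicle wells.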

Assay [8] in a line: qHTS profiling for inhibitors of Plasmodium falciparum (DD2) proliferation (AID 743323; call rule not given here). The note with it: lower = more inhibition; at 28.7 µM (top of the series) unless noted. The gist of the method: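 P. falciparum Dd2-infected erythrocytes (0.3% parasitemia, 2.5% hematocrit) exposed 72 h at 37 C, 5% CO2. Lysis with SYBR Green, overnight at room temperature, fluorescence 485/535 nm; normalized to 0.29 uM artemisinin and DMSO.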

Assay [9] is described as follows: qHTS profiling for inhibitors of Plasmodium falciparum (HB3) proliferation (AID 743324).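 Note: 100% = DMSO vehicle wells and 0% = artemisinin-treated control wells.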 As to conditions: Plasmodium falciparum HB3 blood-stage proliferation; at 28.7 µM (top of the series) unless noted. The gist of the method: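 SYBR Green fluorescence (485 ex/535 em) of lysed cultures, incubated overnight at room temperature in the dark, quantifies parasite DNA. Infected erythrocytes at 0.3% parasitemia and 2.5% hematocrit were exposed 72 h; values normalized to DMSO and 0.29 uM artemisinin controls.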

SMILES strings stand for the structures. Results filed as inconclusive are left out. Activity calls are given as the source filed them. Unless noted, calls come from the whole dose curve; as a rule, active = well fitted curve in the direction sought with a large enough effect; inconclusive = small, poorly fitted or top-dose-only effect, or another doubt; inactive = no such curve, though single readings can be large; an effect the other way counts as inactive or inconclusive.

Consider `OCC(CO)N[C@H]1C[C@](O)(CO)[C@@H](O)[C@H](O)[C@H]1O`, for which the compound was called inactive in assay [1] and in assay [3]. Further, the Potency entry in assay [2] and in assay [4] was “inactive” throughout.
Regarding `CC1(C)S[C@@H]2[C@H](NC(=O)Cc3ccccc3)C(=O)N2[C@H]1C(=O)O` (tested in a mixture with another compound), the call in assay [1] and in assay [3] was inactive. The Potency result in assay [2] and in [4] was “inactive” each time.
In the case of `O=C(O)[C@@H]1CSCN1`, the compound was classed as inactive in assay [1] and in [3]. Moreover, the Potency result in assay [2] and in assay [4] was “inactive” each time.
For `c1ccc2c(CC3=NCCN3)cccc2c1`, the result in [1] and in [3] was inactive. The Potency entry in assay [2] and in assay [4] was “inactive” throughout.
Take `Cc1cc(CC(=O)O)n(C)c1C(=O)c1ccc(Cl)cc1`: the Potency result in assay [5], in assay [2] and in assay [4] was “inactive” in each case. For the same compound, the compound was classed as inactive in assay [1] and in assay [3].
With `CC(=O)Nc1ccc(/C=N/NC(N)=S)cc1`, the outcome in [1] and in assay [3] was inactive. The Potency entry in assay [2] and in assay [4] was “inactive” in each case.
Regarding `CCCn1cnc2c1c(=O)n(CCCCC(C)=O)c(=O)n2C`, the call in assay [1], in [3] and in assay [6] was inactive. In addition, the Potency result in assay [2] and in [4] was “inactive” throughout.
In assay [7], `CCCCN(CCCC)CC(O)c1cc(Cl)cc2c1-c1ccc(Cl)cc1/C2=C/c1ccc(Cl)cc1` (stereo not drawn) had a remaining parasite growth % (stronger effect = lower value) of 0.77%. In addition, the activity, percent of control in [8] came out at 1.35%. In assay [9], this compound had a remaining proliferation (% of control), lower = more inhibition of 1.36%. The outcome in assay [1] and in assay [3] was inactive. Also, the Potency entry in assay [2] was “inactive”.
Consider `CNCCC(Oc1ccc(C(F)(F)F)cc1)c1ccccc1` (stereo not drawn), for which the compound was called inactive in assay [1] and in [3].
